Consider nine compounds from PubChem BioAssay (NCI).

Holding throughout (test): NCI-60 one-dose screen, 48 h (100 = growth as untreated, 0 = no growth, -100 = all killed)
In experiment [1] the test system is NCI-H226 lung. Particulars: 10 µM unless noted.
Experiment [2] has as its system NCI-H460 lung. The settings on record: 10 µM unless noted.
The subject of experiment [3] is 786-0 renal. The settings on record: 10 µM unless noted.
Experiment [4] relates to MDA-MB-231 breast. Particulars: 10 µM unless noted.
Experiment [5] deals with SF-268 CNS. Particulars: 10 µM unless noted.
Experiment [6] relates to M14 melanoma. Particulars: 10 µM unless noted.
For experiment [7], the system named is UACC-62 melanoma. Particulars: 10 µM unless noted.
Experiment [8] concerns UO-31 renal. Particulars: 10 µM unless noted.
The test system of experiment [9] is TK-10 renal. The settings on record: 10 µM unless noted.
In experiment [10] the test system is ACHN renal. The settings on record: 10 µM unless noted.
In experiment [11] the test system is HL-60(TB) leukemia. Particulars: 10 µM unless noted.
The test system of experiment [12] is NCI/ADR-RES ovarian. The settings on record: 10 µM unless noted.
Experiment [13] has as its system T-47D breast. Particulars: 10 µM unless noted.
The subject of experiment [14] is MDA-MB-435 melanoma. Particulars: 10 µM unless noted.
The subject of experiment [15] is SW-620 colon. The settings on record: 10 µM unless noted.
Experiment [16] has as its system MCF7 breast. The settings on record: 10 µM unless noted.
The test system of experiment [17] is HCT-116 colon. Particulars: 10 µM unless noted.
Experiment [18] deals with KM12 colon. Particulars: 10 µM unless noted.
For experiment [19], the system named is SF-539 CNS. The settings on record: 10 µM unless noted.
Experiment [20] deals with HCT-15 colon. Particulars: 10 µM.

Each structure is given as a SMILES string. This is part of a sample that, as a whole, favours compounds with a hit. Of some 83,000 tested, about 20% had one in any assay.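 The test compound was applied at a single concentration to cells in 96-well plates for 48 hours, and percent growth was recorded.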 A number with no mark means an inactive call. Active and inactive are the calls of the source. Rule for the calls: active = growth percent below 10; inactive = the rest.

For the compound `CC1(C)N=C(N)N=C(N)N1c1cccc(C(=O)Nc2cccc(S(=O)(=O)F)c2)c1`, the growth is 99% in experiment [1]; 97.3% in experiment [2]; 99.5% in experiment [3]; 113% in [4]; 112% in [5]; 102% in experiment [6]. The growth was 99% in experiment [7]; 78.5% in [8]; 108% in experiment [9]; -26% (active) in experiment [10]; 103% in experiment [11]; 104% in experiment [12]. Moreover, the growth was 84% in experiment [13]; 98.4% in experiment [14]; 93.5% in experiment [15]; 95.5% in experiment [16]; 101% in [17]; 102% in [18].
In the case of `C[CH2][Pb]([CH2]C)([CH2]C)[O]C(=O)c1ccc(N)cc1`, the growth in [1] is 87.5%; in experiment [2], 69.5%; in experiment [3] it was 80.2%; in [4], 88.7%; in experiment [5], 72.9%; in [19], 87.4%. Besides, the growth was 60% in experiment [6]; 66.1% in experiment [20]; 73.4% in experiment [7]; 52.1% in [8]; 70.7% in [10]; 56.1% in experiment [11]. For the same compound, the growth in [12] is 59.7%; in [13], 47.6%; in experiment [14], -72.9% (active); in [15], 28.7%; in experiment [16], 56.1%; in experiment [17], 57.7%. Moreover, in experiment [18], the growth is 59.4%.
With `[O]=[Sn]([CH]1CCCCC1)[CH]1CCCCC1`, the growth in experiment [1] was -74% (active); in [2] it was -85.8% (active); in experiment [3], -97.6% (active); in [4] it was -78.3% (active); in [5], -98.9% (active); in experiment [19], -92.5% (active). The growth in experiment [6] was -88.6% (active); in experiment [20] it was -78.1% (active); in [7] it was -93.3% (active); in [8], -90.4% (active); in [9] it was -93.8% (active); in experiment [10], -99.3% (active). Besides, the growth in experiment [11] is 7.49% (active); in experiment [12], -83.2% (active); in experiment [13], -86.7% (active); in [14], -88.4% (active); in experiment [15], -86.8% (active); in [16], -88% (active). Further, the growth in [17] is -97.5% (active); in experiment [18] it was -94% (active).
With `O=[N+]([O-])c1cccc([As]=[As]c2cccc([N+](=O)[O-])c2)c1` (stereo not given), the growth in [1] was -60.7% (active); in [2] it was -65.7% (active); in [3], -93% (active); in [4], -91.8% (active); in [5], -92.1% (active); in [19], -99.7% (active). In addition, the growth in experiment [6] is -94.4% (active); in experiment [20], -83.5% (active); in experiment [7], -97.6% (active); in [8] it was -98.7% (active); in [9], -98.4% (active); in experiment [10], -100% (active). Moreover, the growth in experiment [11] is -57% (active); in experiment [12], -1.16% (active); in experiment [13] it was -58.3% (active); in experiment [14], -91.5% (active); in [15], -68.8% (active); in experiment [16], -53.6% (active). Also, the growth is -89.3% (active) in experiment [17] and -92.7% (active) in [18].
As to `[Br][Pb]([c]1ccccc1)([c]1ccccc1)[c]1ccccc1`, the growth in experiment [1] was -44.6% (active); in experiment [2], -100% (active); in experiment [3] it was -96.3% (active); in experiment [4] it was -92.2% (active); in experiment [5] it was -95.1% (active); in [19], -90.6% (active). Further, the growth in experiment [6] is -100% (active); in [20] it was -77.8% (active); in [7] it was -92.2% (active); in experiment [8] it was -99.8% (active); in experiment [9], -100% (active); in experiment [10] it was -92.8% (active). Also, the growth in experiment [11] was -39.9% (active); in experiment [12], -71.6% (active); in experiment [13], -72% (active); in [14], -98.6% (active); in experiment [15] it was -95.3% (active); in [16], -69.9% (active). For the same compound, the growth was -100% (active) in experiment [17] and -99.4% (active) in experiment [18].
Turning to `COP(=S)(OC)Oc1ccc(SC)c(C)c1`, the growth in experiment [1] was 85.6%; in experiment [2], 110%; in experiment [3], 104%; in [4], 113%; in experiment [5], 110%; in [19], 94.4%. The growth is 101% in experiment [6]; 105% in [20]; 95.5% in experiment [7]; 80.2% in experiment [8]; 124% in experiment [9]; 101% in [10]. The growth in [12] was 100%; in experiment [13], 96.6%; in experiment [14], 100%; in [15] it was 106%; in experiment [16], 113%; in experiment [17], 103%. Moreover, the growth in experiment [18] was 105%.
For `CC12CCC3C(CC=C4CC(O)CCC43C)C1C/C(=C\N1CCOCC1)C2=O` (stereo not given), the growth was 93.2% in experiment [1]; 108% in experiment [2]; 104% in experiment [3]; 106% in experiment [4]; 109% in experiment [5]; 108% in experiment [19]. In addition, the growth in experiment [6] was 112%; in experiment [20], 99.9%; in experiment [7] it was 104%; in experiment [8], 79.2%; in [9], 96%; in experiment [10], 99.6%. The growth in experiment [11] is 129%; in experiment [12], 106%; in experiment [13], 96%; in [14], 107%; in experiment [15] it was 105%; in experiment [16], 92.2%. The growth in experiment [17] is 101%; in experiment [18], 108%.
As to `CCOP(=O)(OCC)Oc1ccc(Sc2ccc(OP(=O)(OCC)OCC)cc2)cc1`, the growth is 101% in experiment [1]; 113% in [2]; 92.6% in [3]; 119% in experiment [4]; 100% in experiment [5]; 104% in [19]. The growth in [6] was 100%; in experiment [20] it was 107%; in [7], 111%; in experiment [8], 75%; in [9] it was 107%; in experiment [10], 115%. Moreover, the growth is 96% in [11]; 93.7% in experiment [12]; 97.9% in [13]; 96.8% in experiment [14]; 113% in experiment [15]; 118% in [16]. Besides, the values for the growth in experiment [17] and in experiment [18] were 100% and 99.9%, respectively.
As to `COC(C)(C)CCC[C@H](C)C/C=C/C(C)=C/C(=O)OC(C)C`, the growth in experiment [1] was 103%; in experiment [2] it was 109%; in [3], 85.8%; in experiment [4] it was 102%; in experiment [5], 103%; in [19] it was 118%. The growth in [6] is 100%; in experiment [20] it was 101%; in experiment [7], 96.6%; in [8], 84.9%; in experiment [9], 96.5%; in experiment [10], 109%. In addition, the growth was 79.8% in [11]; 91.7% in [12]; 75.7% in experiment [13]; 97.4% in [14]; 105% in [15]; 83.6% in experiment [17]. In addition, the growth in [18] was 107%.
